Shown are actives, neighbours in structure and some others; about 21% of the full set was active somewhere.
Pf growth 48h – inhibits P. falciparum growth in the first generation, 48 h | P. falciparum luciferase growth in erythrocytes, 48 h | Potency, µM (titrated, usually from 28.7 µM), for the others: at the highest dose activity change, negative = inhibition, actives largely listed as inhibitors | actives 5.9% (n = 310,000) | AID 504832; active = well fitted inhibition curve with a large enough effect; inconclusive = small, poorly fitted or top-dose-only effect, or another doubt; inactive = no such curve, though single readings can be large or run the other way; note: potency is the fitted concentration of half-maximal effect; % is set by controls: 0 for no effect and ±100 for the full control effect
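Growth was read as firefly luciferase luminescence after a 48 h, 37 C, 5% CO2 exposure of compounds to reporter-bearing P. falciparum cultures (0.1% parasitemia, 2% hematocrit final) in Albumax-supplemented RPMI 1640.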
SARS PLpro yeast – SARS-CoV PLP inhibition in yeast; Potency, µM (series often up to 32.9 µM), for inactives: at the highest dose activity, positive = growth rescue, hits mostly activators; actives 0.19% (n = 330,000); S. cerevisiae expressing SARS-CoV PLpro, growth rescue; AID 485353; note: potency is the fitted concentration of half-maximal effect; 0% is about no effect; nearly all actives have a fitted effect of over 55% in size
NS1 function inh – influenza NS1 inhibition; Potency, µM (doses to about 46.1 µM), for the others: top-dose activity, positive = more growth; AID 2326; actives 0.4% (n = 270,000); note: potency is the fitted concentration of half-maximal effect; actives are rising curves; nearly all actives have a fitted effect of over 50% in size
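A cell-based growth assay was used: compounds that relieve NS1-induced slow growth of budding yeast raise OD600. Assay medium was yeast nitrogen base with ammonium sulphate and -URA supplement, pH 6.0, with 2% galactose.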
Shiga toxin inh – blocks Shiga toxin action in Vero cells; Vero cells, Shiga toxin protein synthesis inhibition reporter; inhibition, % at 38.7 µM; actives 9.2% (n = 290,000); in the data active = inhibition mostly above about 28%, no sharp cut-off; inactive = mostly below about 43%; note: 0% is about no effect
Pf growth 96h – P. falciparum growth inhibition at 96 hours. P. falciparum luciferase reporter growth, 96 h. Potency, µM (series often up to 28.7 µM), without a hit: top-dose activity change, negative = inhibition, hits mostly inhibitors. actives 6.9% (n = 320,000). AID 504834; active = well fitted inhibition curve with a large enough effect; inconclusive = small, poorly fitted or top-dose-only effect, or another doubt; inactive = no such curve, though single readings can be large or run the other way; note: potency is the fitted concentration of half-maximal effect; % is set by controls: 0 for no effect and ±100 for the full control effect
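Two-generation exposure (96 h) targets delayed-death phenotype. Reporter parasites carrying integrated firefly luciferase, in red cells at 2% hematocrit and 0.05% parasitemia final, kept at 37 C, 5% CO2; luminescence loss indicates inhibition.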
Cycloheximide cs – counter-screen hit for Shiga toxin inhibitors, cycloheximide. cell reporter, cycloheximide protein synthesis inhibition counterscreen. max response, %. actives 12% (n = 300,000); in the data active = max response mostly above about 13%, no sharp cut-off; inactive = mostly below about 14%; note: read at 38.3 µM for the half of the compounds with a filed dose; 0% is about no effect
* = called active by the depositor; u = inconclusive; x = no result given; [ ] = another dose, or the depositor's remark. Unless noted, calls come from the whole dose curve.

SMILES	Pf growth 48h	SARS PLpro yeast	NS1 function inh	Shiga toxin inh	Pf growth 96h	Cycloheximide cs
CCc1ccc(-c2cc(C)no2)cc1S(=O)(=O)Nc1ccccn1	17.7%	-12.0%	-8.8%	-4.4	u	-13.0
Cc1nn(CC(=O)Nc2ccc(Br)cc2F)c(=O)c2cccn12	6.1%	-2.1%	-0.4%	11.7	u	-9.7
O=S(=O)(c1ccccc1)N1CCN(C(c2ccccc2)c2ccc(OC(F)(F)F)cc2)CC1 (configuration not stated)	x	-0.5%	10.8%	-1.0	2.2%	-4.1
CCCc1ccc(C(=O)NNc2ccc(F)cc2)cc1	4.9%	-2.7%	-54.8%	35.1	21.8%	17.4*
O=C(Cc1ccc(S(=O)(=O)N2CCOCC2)s1)NNC(=O)c1ccccc1Cl	-13.6%	-3.3%	x	x	u	x
COc1ccc(C(=O)NNC(=O)Nc2ccc(Cl)cc2)cc1	15.5%[5.75 µM]	0.5%	x	-3.7	63.2%[5.75 µM]	10.6
O=C(Nc1cc([N+](=O)[O-])ccc1N1CCCC1)c1cccs1	u	-2.1%	12.1%	7.5	13.1µM*	-2.8
CCN1CCN(c2cc(C)c3cc(NC(=O)c4cccnc4Cl)ccc3n2)CC1	x	-5.8%	3.9%	-3.4	x	1.1
C/C(=N\NC(=O)c1nn(C)cc1Br)c1ccc(NC(=O)c2ccncc2)cc1	0.8%	5.3%	5.6%	105.2*	4.15µM*	58.8*
Cc1ccc(OCC(O)CNC2CCCC2)c(C)c1 (configuration not stated)	u	-2.6%	5.9%	2.4	13.1µM*	1.8
Fc1cc(F)nc(NCc2ccccc2)n1	19.3%	-1.8%	3.5%	-3.7	45.5%	-3.7
Cc1ccc(C)c(N2CCN(C(=O)CCCOc3cc(=O)n(C)c4ccccc34)CC2)c1	u	0.8%	-69.4%	7.4	x	-1.4
COc1ccc(C(=O)NC(=S)Nc2cccnc2)cc1Cl	16.0%	-18.1%	-1.4%	-3.3	-10.4%	-2.9
CCOC(=O)Cc1csc(NC(=O)c2cnc3sc(C)cn3c2=O)n1	92.7%	-5.0%	-2.6%	88.3*	16.9%	42.7*
O=C(COc1ccccc1Cl)Nc1ccccc1C(=O)N1CCCCC1	44.4%	-5.4%	-4.6%	84.7*	2.5%	43.4*
O=C(NC1CCCCC1)N1CCN(c2ccc(Cl)cc2)CC1	u	-9.9%	-35.7%	-9.4	1.85µM*	6.0
Cc1nc2ccc(NC(=O)c3ccc(Cl)c(NC(=O)c4cccs4)c3)cc2s1	-2.6%	-4.5%	11.2%	51.4	0.0%	20.4*
O=C1CCc2ccc(NC(=O)C3CC3)cc2N1	-10.9%	2.4%	x	-3.0	5.5%	-2.1
COc1ccc(CCNC(=O)c2nnn(CC(=O)Nc3cccc(F)c3)c2N)cc1OC	10.9%	-0.4%	x	-3.7	1.6%	-1.5
CCC(=O)N1c2ccc(S(=O)(=O)NCc3ccccc3)cc2CC1C (configuration not stated)	24.7%	5.1%	4.6%	19.0	36.3%	36.4*
Cc1ccc(CN(C)C(=O)C2CCC(=O)N(C3CCCCCC3)C2)cc1 (configuration not stated)	-28.8%	-0.7%	-5.4%	-12.3	-21.6%	5.2
CCOc1ccc2c(c1)c(N=NC(N)=S)c(O)n2C	9.28µM*	0.4%	-3.9%	4.1	5.22µM*	-2.0
Cc1ccc(C(=O)OCC(=O)N(C)C2CCS(=O)(=O)C2)cc1S(=O)(=O)N1CCCCC1 (configuration not stated)	6.3%	5.4%	x	x	11.4%	x
O=C(Nc1ccc(N2CCCC2)c(S(=O)(=O)Nc2cccc(C(F)(F)F)c2)c1)c1cccs1	u	1.5%	15.7%	-9.9	14.7µM*	-1.1
S=C1NC2=C(CCC/C2=C\c2ccccc2)C(c2ccccc2)N1 (configuration not stated)	-22.4%	-3.4%	17.9%	-1.7	u	-1.3
O=C(NCC1CCCCC1)c1cccc(Br)c1	20.2%	0.6%	4.5%	5.2	66.7%	9.1
CC1CCCCC1NC(=O)NC(=O)COC(=O)c1nccnc1N (configuration not stated)	x	-6.9%	x	x	x	x
CN1CCN(S(=O)(=O)c2ccc(Cl)cc2)CC1	-20.2%	3.7%	25.2%	x	1.85µM*	1.2
Cc1cc(OCc2cccc(Cl)c2)c(C)cc1CN1CCOCC1	75.6%	-2.8%	-55.5%	25.0	u	23.8*

Bioassay records (PubChem)
